Test results published in ChEMBL document CHEMBL1157539, “Thousands of chemical starting points for antimalarial lead identification” (Nature, 2010).

Columns and labels:
Type in all cases: functional
[1] = tested on: Plasmodium falciparum; test: GSK_TCMDC: Inhibition of Plasmodium falciparum 3D7 in whole red blood cells, using parasite LDH activity as an index of growth. Test compounds present at 2uM
[2] = tested on: Plasmodium falciparum; test: GSK_TCMDC: Inhibition of Plasmodium falciparum Dd2 in whole red blood cells, using parasite LDH activity as an index of growth. Test compounds present at 2uM
[3] = tested on: HepG2; test: GSK_TCMDC: Percent inhibition of human HepG2 cell line. Test compounds present at 10uM.

Cc1ccccc1/N=C1\NC(=S)N(c2cccc(C(F)(F)F)c2)C12CCC(C(C)(C)C)CC2 (stereo not drawn)
Inhibition [1]: 95%
Inhibition [2]: 25%
Inhibition [3]: 9%

COc1ccc(CC2(c3ccc(F)cc3)N=C(N)N(CCCc3ccccc3)C2=O)cc1.O=C(O)C(F)(F)F (stereo not drawn)
Inhibition [1]: 99%
Inhibition [2]: 97%
Inhibition [3]: 38%

Cc1cc(O)c(-c2cc(C(=O)Nc3cccnc3)[nH]n2)cc1C
Inhibition [1]: 97%
Inhibition [2]: 97%
Inhibition [3]: 12%

CCCN(CCCCNC(=O)c1ccc(-c2cccnc2)cc1)C1CCc2c(O)cccc2C1.Cl (stereo not drawn)
Inhibition [1]: 87%
Inhibition [2]: 16%
Inhibition [3]: 0%

CCC(C)NS(=O)(=O)c1ccc2nc(Nc3cccc(SC)c3)n(C(C)C(C)C)c2c1 (stereo not drawn)
Inhibition [1]: 94%
Inhibition [2]: 70%
Inhibition [3]: 0%

Cc1cc(C)c(C(=O)Nc2ccc3nc(C)cc(N)c3c2)c(C)c1.Cl
Inhibition [1]: 84%
Inhibition [2]: 14%
Inhibition [3]: 12%

Br.CC(C)(C)c1ccc(OCCCON2C(N)=NC(N)=NC2(C)C)cc1
Inhibition [1]: 93%
Inhibition [2]: 76%
Inhibition [3]: 77%

O=c1c(NCCCN(Cc2ccc(F)cc2)c2ccccn2)c(NCc2cccnc2)c1=O
Inhibition [1]: 100%
Inhibition [2]: 92%
Inhibition [3]: 0%

CCCCCCc1cc2cc(-c3nc(-c4ccc(OC)cc4)cs3)c(=O)oc2cc1O
Inhibition [1]: 97%
Inhibition [2]: 93%
Inhibition [3]: 45%

O=C(Nc1ccc(-c2csc(-c3nc4ccccc4[nH]3)c2)cc1)Nc1ccsc1
Inhibition [1]: 100%
Inhibition [2]: 17%
Inhibition [3]: 50%

Cc1cc(N2CCC(NS(=O)(=O)c3cccc4cccnc34)CC2)nc(Nc2cccc(C#N)c2)n1.O=C(O)C(F)(F)F
Inhibition [1]: 98%
Inhibition [2]: 87%
Inhibition [3]: 12%
